# Measured values as given in PubChem BioAssay (NCI).
# This is part of a sample that, as a whole, favours compounds with a hit. Of some 83,000 tested, about 20% had one in any assay.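 Testing used 96-well plates and a 48-hour single-concentration exposure. Example: -40 means 40% of the starting cells died.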 A number with no mark means an inactive call. Activity calls are given as the source filed them. Rule for the calls: active = growth percent below 10; inactive = the rest.
# Columns and labels:
# Experiment in all cases: NCI-60 one-dose screen, 48 h (100 = growth as untreated, 0 = no growth, -100 = all killed)
# Conditions in all cases: 10 µM unless noted
# T-47D breast = system: T-47D breast
# BT-549 breast = system: BT-549 breast
# MDA-MB-435 melanoma = system: MDA-MB-435 melanoma
# SW-620 colon = system: SW-620 colon
# MCF7 breast = system: MCF7 breast
# HCT-116 colon = system: HCT-116 colon
# HCC-2998 colon = system: HCC-2998 colon
# KM12 colon = system: KM12 colon
Compound,growth (T-47D breast),growth (BT-549 breast),growth (MDA-MB-435 melanoma),growth (SW-620 colon),growth (MCF7 breast),growth (HCT-116 colon),growth (HCC-2998 colon),growth (KM12 colon)
Cc1ccc(-c2cc3nc(C(Cl)Cl)nc(-c4ccccc4)n3n2)cc1,90.4%,95.8%,91.5%,79.5%,64.1%,82.2%,65.3%,65.8%
O=[N+]([O-])c1ccc(-c2nnc(SCc3ccc(O)c4ncccc34)o2)cc1,9.66% (active),27.4%,19%,20.5%,6.95% (active),12.7%,28%,13.8%
CS(=O)c1nccc(-c2c(-c3ccc(F)c(OCCc4ccc(F)cc4)c3)nc3sccn23)n1 (stereo unspecified),-41.9% (active),92.8%,99.5%,-5.23% (active),-46.4% (active),-59.9% (active),17.8%,78.3%
Cc1ccc(NC(=O)N[C@@H](Cc2cc(F)cc(F)c2)C(=O)NC2C(=O)N3CCC[C@H]3C(=O)N3CCCC[C@H]3C(=O)N[C@@H](C)C(=O)N3C[C@H](C)C[C@H]3C(=O)O[C@H]2C)c(F)c1 (stereo partly specified),31.5%,28.7%,21.2%,36.5%,15.5%,9.88% (active),23.9%,38.7%
CN1CCN(c2nc(-c3cnc4ccccc4n3)cc3ccccc23)CC1,68.9%,85.7%,27.1%,11.5%,54.9%,21.4%,-26.4% (active),88.1%
O=C1c2c(c3c4ccc(Br)cc4oc3c3[nH]c4ccccc4c23)C(=O)N1CCO,10.5%,55.3%,59%,47%,18.6%,39.6%,77.8%,65.6%
Nc1nc(-c2cccc([N+](=O)[O-])c2)c(N=Nc2cccc(Cl)c2)s1,13.6%,48.7%,53.3%,52.4%,19.1%,33.2%,27.2%,25.7%
